Experimental data taken from PubChem BioAssay (NCI).
This is part of a sample that, as a whole, favours compounds with a hit. Of some 79,000 tested, about 15% had one in any assay. Calls of active or inactive are those of the source. Rule as the data show it: active = growth inhibition above about 70%; inactive = the rest.

Tests used:
[1] = NCI Yeast Anticancer Drug Screen. Data for the wt1 strain (AID 149);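 also: 0% = growth of vehicle-treated wt1 cultures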; settings: S. cerevisiae wt1 strain (SPY 50644) growth inhibition, hits give high values
Method in brief: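 Growth inhibition read against vehicle controls after compound exposure of the wt1 yeast strain.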

[2] = NCI Yeast Anticancer Drug Screen. Data for the rad50EPP+ strain (AID 151);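 also: 0% = growth of vehicle-treated control cultures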; settings: S. cerevisiae rad50 mutant strain, hits give high values
Method in brief: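 Growth inhibition read against vehicle controls in rad50EPP+ yeast, a strain altered in DNA damage repair, after compound exposure.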

[3] = NCI Yeast Anticancer Drug Screen. Data for the rad50 strain (AID 155);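 also: 0% = growth of vehicle-only cultures of the same strain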; settings: S. cerevisiae rad50 strain growth inhibition, hits give high values
Method in brief: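 Readout: growth inhibition relative to vehicle-treated cultures. Compound exposure was carried out in a genetically defined yeast strain deficient in DNA damage repair.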

[4] = NCI Yeast Anticancer Drug Screen. Data for the mec2-1 strain (AID 157); settings: S. cerevisiae mec2-1 strain, hits give high values
Method in brief: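 Yeast mec2-1 mutant treated with compound. Readout: growth inhibition vs vehicle controls.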

[5] = NCI Yeast Anticancer Drug Screen. Data for the rad14 strain (AID 159);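 also: 0% = growth of vehicle-treated control cultures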; settings: S. cerevisiae rad14 strain growth inhibition, hits give high values
Method in brief: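 Growth inhibition vs vehicle controls; genetically altered yeast strain (DNA damage repair defect) treated with test compounds.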

[6] = NCI Yeast Anticancer Drug Screen. Data for the sgs1 mgt1 strain (AID 161);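 also: 0% = growth of cultures given vehicle only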; settings: S. cerevisiae sgs1 mgt1 strain, hits give high values
Method in brief: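 Genetically altered yeast, compound exposure, growth inhibition relative to vehicle.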

[7] = NCI Yeast Anticancer Drug Screen. Data for the CLN2oe strain (AID 163);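 also: 0% = growth of vehicle-only control cultures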; settings: S. cerevisiae CLN2oe strain, hits give high values
Method in brief: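 Read-out: yeast growth inhibition, expressed relative to vehicle-only controls. The strain bears an engineered cell-cycle alteration.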

[8] = NCI Yeast Anticancer Drug Screen. Data for the cln2 rad14 strain (AID 165);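 also: 0% = growth equal to vehicle treated cultures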; settings: S. cerevisiae cln2 rad14 strain, hits give high values
Method in brief: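 cln2 rad14 yeast strain; compound exposure; growth inhibition read vs vehicle controls.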

[9] = NCI Yeast Anticancer Drug Screen. Data for the bub3 strain (AID 167); settings: S. cerevisiae bub3 mutant strain, hits give high values
Method in brief: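 Readout: yeast growth inhibition, expressed relative to vehicle-only wells. The test organism is a mutant strain from a panel with lesions in DNA repair or checkpoint genes.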

[10] = NCI Yeast Anticancer Drug Screen. Data for the wt2 strain (AID 169);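 also: 0% = growth of vehicle-treated yeast cultures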; settings: S. cerevisiae wt2 strain growth inhibition, hits give high values
Method in brief: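 Read-out: growth inhibition versus vehicle-treated control cultures after compound exposure of the yeast strain.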

[11] = NCI Yeast Anticancer Drug Screen. Data for the mlh1 strain (AID 171);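 also: 0% = growth of vehicle-treated control cultures of the same strain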; settings: S. cerevisiae mlh1 strain growth inhibition, hits give high values
Method in brief: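 Read-out: growth inhibition versus vehicle controls. Strain: engineered yeast with a defined DNA repair or cell cycle defect, compound-treated.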

[12] = NCI Yeast Anticancer Drug Screen. Data for the sgs1 strain (AID 173);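 also: 0% = growth of vehicle-only control cultures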; settings: S. cerevisiae sgs1 mutant, hits give high values
Method in brief: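 Read-out: yeast growth inhibition relative to vehicle controls, following compound exposure of a strain with a defined DNA repair/cell cycle alteration.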

[13] = NCI Yeast Anticancer Drug Screen. Data for the mlh1 rad18 strain (AID 175); settings: S. cerevisiae mlh1 rad18 strain growth inhibition, hits give high values
Method in brief: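 Yeast w/ defined DNA-repair lesions; compound exposure; growth vs vehicle controls → % inhibition.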

[14] = NCI Yeast Anticancer Drug Screen. Data for the rad18 strain (AID 177); settings: S. cerevisiae rad18 mutant growth inhibition, hits give high values
Method in brief: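 Readout: growth inhibition vs vehicle controls. Cells: genetically altered yeast strain, DNA repair defect.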

[15] = NCI Yeast Anticancer Drug Screen. Data for the rad52 strain (AID 147);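 also: 0% = growth of vehicle-treated control cultures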; settings: S. cerevisiae rad52 mutant growth inhibition, hits give high values
Method in brief: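 Read-out: growth inhibition versus vehicle-treated controls. Cells were a DNA repair-deficient yeast strain treated with compounds.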

[16] = NCI Yeast Anticancer Drug Screen. Data for the mgt1 strain (AID 153); settings: S. cerevisiae mgt1 mutant growth inhibition, hits give high values
Method in brief: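 mgt1 yeast grown with test compound; read-out is growth inhibition versus vehicle-treated cultures.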

[17] = at 5.0 µM (retest, dose inferred, filed as 0.5)
[18] = at 50.0 µM (retest, dose inferred, filed as 5.0)

Measured: growth inhibition

NC(=O)NC1C(c2ccccc2)=C1c1ccccc1
active: [2]; at 1.2 µM 74% | [2]; at 3.7 µM 73% | [2]; at 11.0 µM 89% | [2]; at 33.0 µM 96% | [2]; at 100.0 µM 95% | [3]; at 3.7 µM 70% | [3]; at 11.0 µM 84% | [3]; at 33.0 µM 93% | [3]; [18] 79% | [3]; at 50.0 µM 92% | [3]; at 100.0 µM 95% | [5]; at 11.0 µM 73% | [5]; at 33.0 µM 97% | [5]; at 100.0 µM 97% | [12]; at 100.0 µM 84%
inactive: [1]; at 1.2 µM -2% | [1]; at 3.7 µM 12% | [1]; at 11.0 µM 26% | [1]; at 33.0 µM 26% | [1]; at 100.0 µM 27% | [3]; at 1.2 µM 61% | [3]; [17] -19% | [4]; at 1.2 µM 0% | [4]; at 3.7 µM -1% | [4]; [17] -50% | [4]; at 11.0 µM 6% | [4]; at 33.0 µM 5% | [4]; [18] -36% | [4]; at 50.0 µM 13.2% | [4]; at 100.0 µM 27% | [5]; at 1.2 µM 51% | [5]; at 3.7 µM 58% | [6]; [17] -45% | [6]; [18] -10% | [6]; at 50.0 µM 17.4% | [7]; at 1.2 µM -3% | [7]; at 3.7 µM -3% | [7]; at 11.0 µM -3% | [7]; at 33.0 µM -5% | [7]; at 100.0 µM 30% | [8]; [17] -18% | [8]; [18] 62% | [8]; at 50.0 µM 38% | [9]; at 1.2 µM -1% | [9]; at 3.7 µM -6% | [9]; [17] -73% | [9]; at 11.0 µM -4% | [9]; at 33.0 µM -14% | [9]; [18] -68% | [9]; at 50.0 µM -28.7% | [9]; at 100.0 µM -10% | [10]; at 1.2 µM 13% | [10]; at 3.7 µM 20% | [10]; at 11.0 µM 45% | [10]; at 33.0 µM 53% | [10]; at 100.0 µM 48% | [11]; at 1.2 µM -7% | [11]; at 3.7 µM -4% | [11]; at 11.0 µM 14% | [11]; at 33.0 µM 17% | [11]; at 100.0 µM 51% | [12]; at 1.2 µM 8% | [12]; at 3.7 µM 5% | [12]; at 11.0 µM 44% | [12]; at 33.0 µM 56% | [13]; [17] -104% | [13]; [18] -38% | [13]; at 50.0 µM 44.7% | [14]; at 1.2 µM -7% | [14]; at 3.7 µM 3% | [14]; at 11.0 µM 34% | [14]; at 33.0 µM 38% | [14]; at 100.0 µM 38%

O=C1c2ccccc2C(=O)c2c(O)c(NCCNCCO)cc(O)c21
inactive: [15]; at 1.2 µM -31% | [15]; at 3.7 µM -13% | [15]; at 11.0 µM 6% | [2]; at 1.2 µM -4% | [2]; at 3.7 µM 8% | [2]; at 11.0 µM 2% | [2]; at 33.0 µM 16% | [16]; at 1.2 µM 0% | [16]; at 3.7 µM 4% | [16]; at 11.0 µM 36% | [3]; at 1.2 µM -9% | [3]; at 3.7 µM -1% | [3]; [17] 19% | [3]; at 11.0 µM 21% | [4]; at 1.2 µM -3% | [4]; at 3.7 µM -12% | [4]; [17] 23% | [4]; at 11.0 µM 11% | [5]; at 1.2 µM -5% | [5]; at 3.7 µM -2% | [5]; at 11.0 µM 40% | [6]; [17] 35% | [7]; at 1.2 µM 21% | [7]; at 3.7 µM 33% | [7]; at 11.0 µM 29% | [8]; [17] 11% | [8]; [18] 57% | [8]; at 50.0 µM 65.5% | [9]; at 1.2 µM 13% | [9]; at 3.7 µM 21% | [9]; [17] 39% | [9]; at 11.0 µM 45% | [11]; at 1.2 µM -23% | [11]; at 3.7 µM -13% | [11]; at 11.0 µM 44% | [12]; at 1.2 µM -4% | [12]; at 3.7 µM 12% | [12]; at 11.0 µM 48% | [13]; [17] 58% | [14]; at 1.2 µM -13% | [14]; at 3.7 µM -3% | [14]; at 11.0 µM 20%
active: [15]; at 33.0 µM 88% | [15]; at 100.0 µM 92% | [2]; at 100.0 µM 92% | [16]; at 33.0 µM 91% | [16]; at 100.0 µM 96% | [3]; at 33.0 µM 89% | [3]; [18] 93% | [3]; at 50.0 µM 87.3% | [3]; at 100.0 µM 94% | [4]; at 33.0 µM 84% | [4]; [18] 96% | [4]; at 50.0 µM 87.2% | [4]; at 100.0 µM 86% | [5]; at 33.0 µM 95% | [5]; at 100.0 µM 95% | [6]; [18] 97% | [6]; at 50.0 µM 85.2% | [7]; at 33.0 µM 82% | [7]; at 100.0 µM 93% | [9]; at 33.0 µM 90% | [9]; [18] 97% | [9]; at 50.0 µM 70.7% | [9]; at 100.0 µM 91% | [11]; at 33.0 µM 91% | [11]; at 100.0 µM 94% | [12]; at 33.0 µM 93% | [12]; at 100.0 µM 94% | [13]; [18] 95% | [13]; at 50.0 µM 90.3% | [14]; at 33.0 µM 89% | [14]; at 100.0 µM 94%

O=c1cccccc1[O-].O=c1cccccc1[O-].O=c1cccccc1[O-].[Eu+3]
active: [1]; at 33.0 µM 97% | [1]; at 100.0 µM 97% | [2]; at 33.0 µM 95% | [2]; at 100.0 µM 96% | [16]; at 33.0 µM 97% | [16]; at 100.0 µM 98% | [3]; at 11.0 µM 71% | [3]; at 33.0 µM 97% | [3]; at 50.0 µM 92.5% | [3]; at 100.0 µM 93% | [4]; at 33.0 µM 90% | [4]; at 50.0 µM 91.7% | [4]; at 100.0 µM 98% | [5]; at 33.0 µM 98% | [5]; at 100.0 µM 98% | [6]; at 50.0 µM 89.7% | [7]; at 33.0 µM 92% | [7]; at 100.0 µM 98% | [8]; at 50.0 µM 86.7% | [9]; at 33.0 µM 96% | [9]; at 50.0 µM 92.8% | [9]; at 100.0 µM 98% | [10]; at 33.0 µM 99% | [10]; at 100.0 µM 98% | [11]; at 33.0 µM 95% | [11]; at 100.0 µM 98% | [12]; at 33.0 µM 98% | [12]; at 100.0 µM 98% | [13]; at 50.0 µM 89.8% | [14]; at 33.0 µM 98% | [14]; at 100.0 µM 97%
inactive: [1]; at 1.2 µM 6% | [1]; at 3.7 µM 2% | [1]; at 11.0 µM 14% | [2]; at 1.2 µM 0% | [2]; at 3.7 µM -1% | [2]; at 11.0 µM 16% | [16]; at 1.2 µM 13% | [16]; at 3.7 µM 8% | [16]; at 11.0 µM 14% | [3]; at 1.2 µM 6% | [3]; at 3.7 µM -29% | [3]; [17] 38% | [3]; [18] 38% | [4]; at 1.2 µM -1% | [4]; at 3.7 µM 2% | [4]; [17] 26% | [4]; at 11.0 µM 16% | [4]; [18] 26% | [5]; at 1.2 µM 3% | [5]; at 3.7 µM 7% | [5]; at 11.0 µM 25% | [6]; [17] 65% | [6]; [18] 65% | [7]; at 1.2 µM 5% | [7]; at 3.7 µM 11% | [7]; at 11.0 µM 25% | [8]; [17] 5% | [8]; [18] 5% | [9]; at 1.2 µM 1% | [9]; at 3.7 µM 1% | [9]; [17] 8% | [9]; at 11.0 µM 2% | [9]; [18] 8% | [10]; at 1.2 µM 1% | [10]; at 3.7 µM 3% | [10]; at 11.0 µM 22% | [11]; at 1.2 µM -4% | [11]; at 3.7 µM -1% | [11]; at 11.0 µM 13% | [12]; at 1.2 µM 2% | [12]; at 3.7 µM 1% | [12]; at 11.0 µM 26% | [13]; [17] 24% | [13]; [18] 24% | [14]; at 1.2 µM 3% | [14]; at 3.7 µM 15% | [14]; at 11.0 µM 42%
